Each structure is given as a SMILES string. This is part of a sample that, as a whole, favours compounds with a hit. Of some 83,000 tested, about 20% had one in any assay.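 Compound tested at a single concentration for 48 hours in 96-well plates; a percent growth value below 10 was scored as active.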 Values without a mark were called inactive. The source made the active and inactive calls.

Test systems include DU-145 prostate; K-562 leukemia; MALME-3M melanoma; MDA-MB-231 breast; RXF 393 renal; SF-268 CNS; SF-295 CNS; SF-539 CNS; UACC-257 melanoma; M14 melanoma.
Common to all, as to test: NCI-60 one-dose screen, 48 h (100 = growth as untreated, 0 = no growth, -100 = all killed)
Holding throughout (conditions): 10 µM unless noted

Turning to `CN1CCC(OC2c3ccccc3CCc3ccccc32)CC1`, the growth was 107% in the assay with DU-145 prostate; 96.8% in the assay on K-562 leukemia; 102% in the assay on MALME-3M melanoma; 74.8% in the assay with MDA-MB-231 breast; 89.2% in the assay with RXF 393 renal; 89.5% with SF-268 CNS. The growth in the assay with SF-295 CNS was 88.6%; in the assay on SF-539 CNS, 102%; with UACC-257 melanoma it was 92.6%; with M14 melanoma, 103%.

As for `C=CC(=O)N1CC2(CC(n3nc(-c4ccc(Oc5ccccc5)cc4)c4c(N)ncnc43)C2)C1`, the growth with DU-145 prostate was 11%; with K-562 leukemia it was 17.7%; with MALME-3M melanoma, 12.7%; with MDA-MB-231 breast it was 3.31% (active); in the assay on RXF 393 renal it was -19.4% (active); in the assay on SF-268 CNS, 10.9%. Also, the growth with SF-295 CNS was 70.4%; in the assay with SF-539 CNS, 10.1%; in the assay with UACC-257 melanoma, 5.54% (active); with M14 melanoma, 14.8%.

In the case of `O=C1/C(=C/c2ccc(Oc3ccccc3)cc2)N=C(c2ccccc2)N1CCc1cccs1`, the growth in the assay with DU-145 prostate is 98%; in the assay with K-562 leukemia, 84%; with MALME-3M melanoma, 86.1%; with MDA-MB-231 breast, 79.8%; in the assay on RXF 393 renal it was 92.1%; in the assay with SF-268 CNS, 80.8%. The growth was 82.9% in the assay with SF-295 CNS, 104% with SF-539 CNS, 99.1% with UACC-257 melanoma and 58.7% with M14 melanoma.

Consider `Nc1cccc2c(=S)c3ccccc3[nH]c12`, for which the growth with DU-145 prostate was 113%; in the assay on K-562 leukemia it was 91%; in the assay with MALME-3M melanoma it was 102%; in the assay with MDA-MB-231 breast, 68.3%; in the assay with RXF 393 renal, 95.1%; in the assay with SF-268 CNS, 92.5%. Also, the growth is 97.3% in the assay with SF-295 CNS, 96.9% with SF-539 CNS, 99% in the assay with UACC-257 melanoma and 102% in the assay with M14 melanoma.

Regarding `CCN(CC)c1ccc2c(c1)OS(=O)(=O)N=C2`, the growth in the assay on DU-145 prostate is 108%; in the assay on K-562 leukemia, 101%; with MALME-3M melanoma, 98.1%; in the assay with MDA-MB-231 breast it was 134%; in the assay on RXF 393 renal, 119%; in the assay on SF-268 CNS, 97.7%. Further, the growth in the assay with SF-295 CNS was 99.4%; in the assay with SF-539 CNS, 99.9%; in the assay with UACC-257 melanoma, 103%; in the assay on M14 melanoma it was 98.6%.

As for `NS(=O)(=O)c1cc(Br)c2c(c1)S(=O)(=O)NCN2`, the growth in the assay with DU-145 prostate was 108%; with K-562 leukemia it was 80.6%; in the assay with MALME-3M melanoma, 121%; with MDA-MB-231 breast it was 118%; with RXF 393 renal, 174%; with SF-268 CNS it was 103%. For the same molecule, the growth with SF-295 CNS was 104%; with SF-539 CNS, 101%; in the assay on UACC-257 melanoma it was 94.5%; in the assay on M14 melanoma, 109%.

With `Cc1nc(NN)c([N+](=O)[O-])c(NN)n1`, the growth with DU-145 prostate is 109%; in the assay with K-562 leukemia it was 93.6%; with MALME-3M melanoma, 106%; in the assay with MDA-MB-231 breast, 107%; in the assay with RXF 393 renal, 160%; in the assay with SF-268 CNS, 102%. Further, the growth was 98.5% with SF-295 CNS, 95.2% in the assay with SF-539 CNS, 99.3% in the assay on UACC-257 melanoma and 98.2% with M14 melanoma.

`COc1ccc2nc(-n3nc(C)cc3C)c(-n3nc(C)cc3C)nc2c1`: the growth in the assay on DU-145 prostate was 128%; in the assay with K-562 leukemia, 114%; in the assay on MALME-3M melanoma, 108%; in the assay on MDA-MB-231 breast, 103%; with RXF 393 renal it was 104%; in the assay on SF-268 CNS, 119%. Further, the growth in the assay with SF-295 CNS is 98.7%; in the assay on SF-539 CNS, 107%; in the assay on UACC-257 melanoma it was 119%; in the assay with M14 melanoma, 102%.

Turning to `COc1ccc(Cn2c(Br)c3c(c2-c2cc(OC)c(OC)c(OC)c2)CCc2sc(N)nc2-3)cc1`, the growth in the assay with DU-145 prostate is 12.4%; in the assay on K-562 leukemia it was 4.43% (active); in the assay on MALME-3M melanoma it was 47.7%; with MDA-MB-231 breast, 12.6%; in the assay on RXF 393 renal, -0.407% (active); with SF-268 CNS, 44.3%. Besides, the growth was 43.7% in the assay on SF-295 CNS, -13.5% (active) in the assay with SF-539 CNS, 57.5% in the assay on UACC-257 melanoma and 12% in the assay on M14 melanoma.

Consider `O=c1c2c(=NCCN3CCCC3)cc3c(=O)n(CCCN4CCOCC4)c(=O)c4ccc(c(O)n1CCCN1CCOCC1)c2c4-3`, for which the growth with DU-145 prostate was 2.23% (active); with K-562 leukemia, 3.73% (active); in the assay with MALME-3M melanoma it was -70.7% (active); in the assay with MDA-MB-231 breast, -24.5% (active); with RXF 393 renal, -66.3% (active); with SF-268 CNS, -26.8% (active). For the same molecule, the growth in the assay on SF-295 CNS is 1.07% (active); in the assay with SF-539 CNS, -53.9% (active); in the assay with UACC-257 melanoma, -14.3% (active); with M14 melanoma, -73.4% (active).

`COc1cc(/C=C/C(=O)CC(=O)/C=C/c2cc(Br)c(OC)c(OC)c2)cc(Br)c1OC`: the growth in the assay with DU-145 prostate was 108%; with K-562 leukemia, 73.3%; in the assay with MALME-3M melanoma it was 96.6%; in the assay on MDA-MB-231 breast, 101%; with RXF 393 renal, 114%; with SF-268 CNS, 104%. The growth in the assay on SF-295 CNS was 102%; in the assay on SF-539 CNS, 102%; in the assay with UACC-257 melanoma it was 93.1%; with M14 melanoma, 96.9%.

`Cc1ccc(NS(=O)(=O)c2ccc(-c3cnc(C4CC4)o3)cc2)cc1`: the growth is 49.7% in the assay with DU-145 prostate; 14.6% in the assay with K-562 leukemia; 47.9% with MALME-3M melanoma; 44.7% with MDA-MB-231 breast; 26.5% in the assay on RXF 393 renal; 50.1% with SF-268 CNS. For the same molecule, the growth with SF-295 CNS is 19.9%; in the assay on SF-539 CNS, 26.7%; with UACC-257 melanoma, 55.1%; in the assay on M14 melanoma it was 9.71% (active).

Consider `COc1ccc(C(=O)COc2cccc(/C=C3\CSc4ccc(C)cc4C3=O)c2)cc1`, for which the growth was 109% with DU-145 prostate; 29.3% in the assay on K-562 leukemia; 98.2% in the assay with MALME-3M melanoma; 79.4% in the assay on MDA-MB-231 breast; 71.1% with RXF 393 renal; 104% in the assay on SF-268 CNS. Also, the growth is 102% in the assay with SF-295 CNS, 103% with SF-539 CNS, 95.5% in the assay on UACC-257 melanoma and 93.8% in the assay with M14 melanoma.

In the case of `COC(=O)CCC(=O)c1ccccc1`, the growth in the assay with DU-145 prostate is 106%; with K-562 leukemia, 96.9%; in the assay with MALME-3M melanoma, 158%; in the assay with MDA-MB-231 breast, 111%; with RXF 393 renal, 139%; in the assay with SF-268 CNS, 107%. The growth in the assay with SF-295 CNS was 91.8%; with SF-539 CNS it was 99.9%; in the assay on UACC-257 melanoma it was 106%; in the assay with M14 melanoma, 103%.

The values above are taken from PubChem BioAssay (NCI).
